Legend:
[1] = molecular target: T1, Aspartate--tRNA(Asp/Asn) ligase (Mycobacterium tuberculosis (strain ATCC 25618 / H37Rv)) (UniProt P9WFW3); assay: Assay for Asp RNA synthetase-1 from Mycobacterium tuberculosis; type: functional; design: scale not given: direction of the effect not stated beside the values; details: 30 µM; also: in the data most compounds retested in dose-response had high values
T1 sequence (whole entry): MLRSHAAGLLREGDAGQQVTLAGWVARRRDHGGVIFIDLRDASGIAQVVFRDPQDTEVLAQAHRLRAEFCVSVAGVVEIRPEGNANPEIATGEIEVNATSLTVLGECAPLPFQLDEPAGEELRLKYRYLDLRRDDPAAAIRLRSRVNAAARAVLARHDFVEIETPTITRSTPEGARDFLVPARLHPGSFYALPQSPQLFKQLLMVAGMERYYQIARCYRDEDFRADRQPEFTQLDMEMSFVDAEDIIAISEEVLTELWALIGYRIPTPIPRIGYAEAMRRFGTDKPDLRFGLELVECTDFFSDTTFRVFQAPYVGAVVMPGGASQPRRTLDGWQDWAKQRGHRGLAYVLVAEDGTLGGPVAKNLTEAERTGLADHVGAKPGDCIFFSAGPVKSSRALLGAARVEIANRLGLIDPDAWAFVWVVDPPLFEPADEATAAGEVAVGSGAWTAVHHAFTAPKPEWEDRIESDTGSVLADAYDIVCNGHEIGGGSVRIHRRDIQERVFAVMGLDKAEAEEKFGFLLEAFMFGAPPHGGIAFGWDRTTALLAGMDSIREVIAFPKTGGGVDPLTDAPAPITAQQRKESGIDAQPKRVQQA

[2] = molecular target: Shiga toxin 2 (Escherichia coli O157:H7) (UniProt P09385+P09386); assay: E. coli 0.157:H7 Shiga Toxin SOP - stx2 screening assay; type: functional; design: scale not given: direction of the effect not stated beside the values; details: 30 µM

Structure (SMILES) | Percent Effect [1] | Percent Effect [2]
CCn1c(CN2CCN(CC(N)=O)CC2)nc2c(F)cccc21 | -3.37% | 6.95%
COc1ccc(C2CCCN2C(=O)NCCNc2ncccn2)cc1 (centres undefined) | 10.2% | -17.2%
CCc1cc(NCC(O)CN2CCCCC2)n2ncnc2n1 (centres undefined) | 8.06% | -8.11%
Cc1cccc(Cn2ccc(NS(C)(=O)=O)n2)c1 | 6.96% | -21.6%
COCC(C)NC(=O)c1cc(Br)c2c(c1)OCCO2 (centres undefined) | -9.24% | -10.8%
O=S1(=O)c2ccccc2C2(CCN(Cc3ccccc3)C2)N1CC1CC1 (centres undefined) | -4.07% | 12.3%
CCOc1ccc(C(=O)NS(=O)(=O)c2cncc(Br)c2)cc1OC | -5.81% | -12%
Cc1ccc(NC2CCN(C(=O)c3cccc(F)c3F)CC2)nn1 | -4.5% | -17%
O=C(CCNc1ncccn1)N1CCCC(n2ccnc2)C1 (centres undefined) | 1.03% | -9.67%
O=C(CCc1ccccc1)N1CCC(N2CCNC2=O)CC1 | 1.87% | 26%
O=c1cc(CN2CCCC2)nc2n1CCCN(Cc1ccsc1)C2 | -4.85% | -22.4%
CN1CCN(Cc2ccccc2CNC(=O)c2ccc(Br)cc2F)CC1 | 2.64% | -9.7%
CCN(CCn1cccn1)Cc1nc(-c2cccs2)oc1C | -0.251% | 7.38%
Cc1cccc(-n2ncc(C(=O)N3CCn4c(C)nnc4C3)c2C)c1 | 3.68% | 32.6%
COc1ccc(C2Nc3ccccc3C3=NCCCN32)cc1OC (centres undefined) | 3.81% | -2.36%
CC(=O)N1CCc2c(nc(-c3ccncc3)nc2N(C)CC(O)CO)C1 (centres undefined) | -1.07% | 5.83%
COc1c(C)cnc(CN2CCCCC2Cn2nc(C)nc2C)c1C (centres undefined) | -2.54% | -21.3%
O=C(CCNC(=O)C1CCCC1)NCc1ccccc1Cn1cncn1 | 2.64% | 29.7%
CCc1nnc2n1CCN(C(=O)c1cnc3ccccc3n1)C2 | -4.57% | 0.361%
CC1CN(C(=O)CN(Cc2ccccc2Br)C2CC2)CCO1 (centres undefined) | 2.59% | 29.2%
C=Cn1ncc(CN2C[C@@H]3CCCN3C[C@H]2CCSC)c1C | 1.89% | -18.3%
CCC(=O)N1CCCC1c1nccnc1Nc1nc(C)cc(C)n1 (centres undefined) | 4.25% | -28.8%
CO[C@@H]1CC[C@H]2[C@H]1OCCN2C(=O)C1=CCCC1 | 3.45% | -25.5%
CN(CC1CCCCC1)C(=O)c1ccc(-n2ncc(C#N)c2N)cc1 | -2.55% | -24.4%
COc1ccnc(N2CCN(C(=O)c3csc(C4CC4)n3)CC2)n1 | -0.494% | -2.7%
CNC(=O)C1CCC(NC(=O)N(C)Cc2c(C)noc2C)CC1 (centres undefined) | -3.01% | 14.3%

Structure (SMILES) | Percent Effect [1] | Percent Effect [2]
Cc1cn2c(n1)CCC(NC(=O)c1cnc(C)nc1C(C)C)C2 (centres undefined) | 2.91% | 20.9%
Cc1nc(C)n(CC2CCCN2Cc2nc3ccccc3nc2C)n1 (centres undefined) | -11.8% | -7.98%
CC(Oc1ccccc1C(F)(F)F)C(=O)NCCC(=O)N(C)C (centres undefined) | -1.14% | 8.25%
O=C(COc1coc(CN2CCCCCC2)cc1=O)c1ccccc1 | -4.01% | -112%
CCn1ncc2c1CCCC2NCC1=Cc2ccccc2OC1 (centres undefined) | 4.82% | -23.2%
Cc1occc1C(=O)N1CCC2(CCC(=O)N(CC(N)=O)C2)CC1 | -2.4% | -17.1%
O=C(NC1=NCCCN1c1ccc(Cl)cc1)c1cccc(Cl)c1 | 8.32% | -69.6%
CNC(=O)COc1ccc(CNCc2ccc(F)cc2F)cc1 | 3.4% | -35.4%
CN(Cc1ccccc1O)C(=O)NC1CCCN(c2ncccn2)C1 (centres undefined) | -4.06% | 34%
CCN(CC)C(C(=O)NCc1ccc(N2CCCC2)nc1)C(C)C (centres undefined) | -8.76% | 9.3%
Cc1noc([C@H]2C[C@H]3OCC[C@H]3N(Cc3ccc4c(c3)OCO4)C2)n1 | 2.03% | -3.36%
O=C(c1ccc2c(c1)CCCC2)N1CCOCC1c1ncon1 (centres undefined) | -2.09% | 0.194%
Cc1cn2c(n1)CCC(NC(=O)c1ccc(CS(C)(=O)=O)o1)C2 (centres undefined) | -4.46% | 10.6%
N#Cc1ccc(NCCNc2ccc(C(F)(F)F)cn2)nc1 | -3.59% | 45.1%
Cc1ccc(NC2CCN(C(=O)c3c(C)noc3C)CC2)nn1 | -3.12% | 7.22%
CS(=O)(=O)NCCCNC(=O)c1cccc(-n2cccc2)c1 | -2.88% | -28.3%
O=C(NC1CCCN(c2ncccn2)C1)c1ccoc1 (centres undefined) | -4.64% | -14.5%
O=C1CCCc2nccc(-c3ccccc3)c21 | 1.6% | -14.1%
COc1ncccc1CNC(=O)c1cccc(C)n1 | -1.63% | -24.7%
O=S(=O)(CCNC1CCc2ncnn2C1)c1ccccc1 (centres undefined) | 1.06% | -24.1%
CCN(Cc1ccccc1)C(=O)CN1CCCC(Cn2cncn2)C1 (centres undefined) | 2.11% | 3.34%
COCCC(=O)N1CC2(CCN(Cc3cccc(Cl)c3)CC2)C1 | -1.46% | -17.6%
Cc1cc(C[C@@H]2COC[C@@H]2NC(=O)Cn2c(=O)oc3ccccc32)on1 | -0.0288% | -25.4%
O=C1CC(c2ccc(C(=O)O)cc2)c2ncn(-c3ccccc3)c2N1 (centres undefined) | 19.5% | -25.4%
CCn1ccnc1CN1CCC(CNC(=O)c2ccc(C)nc2)C1 (centres undefined) | -0.565% | -34.1%
COc1ccc(CNC(=O)CNc2cc3c(cc2Cl)OCCCO3)cc1 | 2.02% | 0.898%

Structure (SMILES) | Percent Effect [1] | Percent Effect [2]
Cc1cc(NC(=O)CN2CCCC2c2noc(C(C)C)n2)n(C)n1 (centres undefined) | -2.48% | 5.27%
Cn1cc(N2CCC3(CCN(S(=O)(=O)C4CC4)C3)C2=O)cn1 (centres undefined) | -3.64% | -21.1%
CCc1noc(C2CCCCN2C(=O)c2ccn(C3CCCC3)n2)n1 (centres undefined) | -5.11% | -5.88%
CC(C)C(=O)N1CCC(c2nc(O)cc(-c3ccncc3)n2)CC1 | -2.46% | 3.51%
COc1cc(C)nc(N2CCN(C(=O)CCn3cc(C)cn3)CC2)n1 | -3.63% | 12%
CC(C)(C)NC(=O)C1CSCN1S(=O)(=O)c1cccc(F)c1 (centres undefined) | 10.2% | -19.4%
Cc1cccc(C(=O)Nc2ccc(OC3CCN(C)CC3)cc2)c1 | 0.862% | -60.2%
OC(COc1ccccc1)CN1CCC(c2ccn[nH]2)CC1 (centres undefined) | -0.6% | -7.22%
COCCOCc1cccc(NC(=O)N2CCCC2c2ccncc2)c1 (centres undefined) | -1.56% | 18.6%
CN1CC(c2ccccc2)CC12CCN(C(=O)c1c(Cl)cnn1C)CC2 (centres undefined) | -1.22% | 17%
CCc1nc(C2CCCN(C(=O)c3cccc4c3ccn4C)C2)no1 (centres undefined) | -0.845% | 4.78%
Cc1cnn(CC2CCCN2CC(=O)N(C)Cc2ccc(C)o2)c1 (centres undefined) | 0.457% | -11.2%
O=C(Nc1ccccn1)N(CCO)Cc1ccsc1 | -3.79% | 31.7%
CCn1ncc2c1C(COCC1CC1)CN(S(=O)(=O)N(C)C)C2 (centres undefined) | -1.37% | -9.58%
Cc1noc(C)c1CNC(=O)c1ccc(NC2CC2)nc1 | 3.65% | 13.4%
Fc1ccc(CN2CCCC2c2cncc(-n3ccnc3)n2)cc1 (centres undefined) | 3.75% | 24.5%
CC(C)c1nnc2n1CCN(CC(=O)Nc1nncs1)C2 | -2.1% | 10%
Cc1cc(C(=O)N2Cc3ccccc3OC3(CCOCC3)C2)nc(N)n1 | 0.67% | 3.58%
CCCc1cc(NC2CCc3ncnn3C2)n2ncnc2n1 (centres undefined) | -2.01% | 1.41%
Cc1ccc(S(=O)(=O)Nc2ccc(=O)n(C)c2)cc1 | 26.8% | -7.78%
CCOCC(O)CN1CCN(C(=O)CC(C)C)CC1 (centres undefined) | -2.19% | 18.6%
Cc1ccc(C(=O)N2CCC3(CC2)COC(COc2ccccn2)C3)o1 (centres undefined) | 4.9% | 5.7%
Cc1ccccc1CN1CCCN(C2CCOC2=O)CC1 (centres undefined) | -0.409% | 15%
O=C1CCC(C(=O)NCc2nn(-c3ccccc3)c3c2CCC3)CN1 (centres undefined) | -2.23% | -54.3%
Cc1cccc(N2CCN(CCNC(=O)c3ccnn3C)CC2)c1 | 5.62% | -28.1%
COc1ccc2cc(C3CN(C(=O)C4CCOCC4)CCO3)ccc2c1 (centres undefined) | 0.234% | 7.44%

Structure (SMILES) | Percent Effect [1] | Percent Effect [2]
CC(C)(C)C(=O)NCCn1ccc(-c2ccncc2)n1 | -3.08% | -20%
CNC(=O)[C@@H]1C[C@H]2CN(C(=O)c3ccco3)C[C@H]2N1C | -1.4% | -6.39%
Fc1ccc(CN2CCO[C@H]3[C@H](OCC4CC4)CC[C@@H]32)cc1 | -1.08% | 3.83%
O=C(NCCCNCC1CNc2ccnn2C1)c1ccccc1 (centres undefined) | 0.0558% | -16.8%
Cc1ccc(-c2csc(N)c2C#N)cc1 | -4.7% | -3.71%
CN(Cc1ccc(Cl)s1)C(=O)c1cccc(OCC(N)=O)c1 | -2.2% | 0.368%
Cc1cc(C[C@@H]2CCC[C@H]2NCc2ccccc2C(F)(F)F)on1 | 3.02% | 26%
CCc1nnc2n1CCN(C(=O)c1ccc(C(F)(F)F)nc1C)C2 | 1.43% | -8.18%
Cc1cccc(CN2CCc3nnc(CN4CCCC4=O)n3CC2)n1 | -2.89% | 3.17%
Cc1cc(C)n(CC2CCCN2C(=O)c2cnn(C)c2C2CC2)n1 (centres undefined) | 1.84% | 1.91%
CC(C)COCC(NC(=O)c1cc[nH]n1)c1ccco1 (centres undefined) | 7.45% | 9.69%
COCCN1CCC(N(Cc2noc(C3CC3)n2)C(C)=O)C1 (centres undefined) | -1.46% | 29.5%
CCCC(=O)N1CC[C@@H]2[C@H](CC1)N(Cc1cccnc1)CCS2(=O)=O | -0.493% | -7.37%
CN(C)c1cc(CNC(=O)c2ccc(=O)[nH]n2)ccn1 | -3.92% | -29.1%
CN1C(=O)C(C)(C)COc2cc(NS(=O)(=O)c3ccccc3)ccc21 | -5.61% | 8.93%
COc1ccccc1CNC(=O)C1=NN(c2ccc(C)cc2)C(=O)CN1 | 17.6% | 11%
Cc1ccc(CNC(=O)CN2CCN(CC(O)C3CC3)CC2)cc1 (centres undefined) | 1.21% | -15.5%
CC1c2ncc(CN3CCN(C)CC3)n2CCN1Cc1cccnc1 (centres undefined) | 1.75% | -23.1%
CC(OCC1CC1)C(=O)N1CCCN(Cc2nccn2C)CC1 (centres undefined) | 7.9% | -20.4%
Cc1cc(C)n(C2CCCN(C(=O)c3cccc4[nH]ncc34)C2)n1 (centres undefined) | 7.59% | -6.75%
Cc1nn(-c2ccccc2)cc1C(=O)N1CCCN2CCCC2C1 (centres undefined) | -6.57% | -22%
COc1cccc(CN(C)Cc2cccc(C#N)c2)c1OC | -1.23% | 14.1%
COc1ccccc1S(=O)(=O)Nc1ccc2c(C(=O)O)c[nH]c2c1 | 3.46% | 12.9%
COc1ccc(C(C(=O)O)N2CCCN(C3CCCC3)CC2)cc1OC (centres undefined) | 0.804% | -25.6%
